Experimental data reported in PubChem BioAssay (NCATS).
Results filed as inconclusive are left out. Entries that show only a call come without a potency. Activity calls are given as the source filed them. Calls follow the shape of the dose curve; as a rule, active = well fitted cell-killing curve with a large enough effect; inconclusive = small, poorly fitted or top-dose-only effect, or effect the other way; inactive = flat fitted curve, though single readings scatter. Where a SMILES comes first, the peptide text is derived from it. [ ]: non-standard residue; d: D form. ξ: configuration not given here. ξLac(3-iPr) = CC(C)CC(O)C(=O)O; NMeV = CN[CH](C(=O)O)C(C)C; NMeA = CN[CH](C)C(=O)O; βAla = NCCC(=O)O

System: HeLa
Assay: Primary qHTS to identify gynecologic anti-cancer compounds using libraries of approved drugs and bioactive compounds (AID 1345084); also: nearly all actives have a fitted effect of over 55% in size
Conditions: Gynecologic cancer cell panel viability, ATPlite luminescence, 48 h; series mostly up to 57.5 µM
From the text: National Center for Advancing Translational Sciences [NCATS] Assay Overview: Chemotherapeutic drug responses vary from cancer to cancer and from patient to patient. These variations could be caused by a number of factors including patient genomic background, tumor mutations, tumor heterogeneity, and aspects of drug treatment. Chemotherapeutic drug resistance is also a common issue and can lead to ineffective treatment and patient death. Here we have profiled the cell killing effects of thousands of compounds to characterize the responses in three gynecological cancers, identify cancer-selective compounds, and understand the diversity of responses to these compounds from pan-cancer suppressors to single cell line selective compounds. In this assay, we screened a 7,914 compound drug library that included approved drug and bioactive compounds in six ovarian, three cervical, and […] placental cancer cell lines using the ATPlite assay for cell viability. […] The cervical cancer cell lines included HeLa, Ca Ski, and C-33 A. The placental cancer cell lines included JEG-3. HEK 293T cells were used as the control cell line to determine the selectivity index. ATPlite is a luminescence based assay reliant on the conversion of a luciferase substrate to light in the presence of ATP. As a cytotoxic compound will suppress growth and decrease the number of cells, the concentration of ATP will decrease, and less light signal will be detected in the well.
Assay Protocol Summary: 1,000 cells in 4 uL of media were dispensed into white, solid bottom 1536-well plates using a Multidrop Combi (Thermo Scientific). The Assay plates were incubated for 16 hours at 37 C with 5% CO2 in assay plates, followed by the addition of 23 nL of DMSO or drug dissolved in DMSO. Each compound was assayed in five concentrations (0.092, 0.46, 2.3, 11.5, and 57.5 uM), using the automated Wako 1536 Pin Tool workstation and incubated at 37 C with 5% CO2 48 hours. 4 uL of ATPlite, the ATP monitoring reagent, was then added to the each well of the assay plates using the Multidrop Combi reagent dispenser followed by incubation for 15 minutes at room temperature. The resulting luminescence was measured using the ViewLux plate reader.
Potency is read from the fitted curve at half-maximal effect.

| Compound | Potency |
| --- | --- |
| C[C@@H]1[C@H](O)[C@@H](C)/C=C/C=C/CC/C=C/C=C/C=C/C=C/[C@H](O[C@H]2O[C@@H](C)[C@H](O)[C@@H](N)[C@H]2O)C[C@@H]2O[C@](O)(C[C@@H](O)[C@H](O)CC[C@@H](O)C[C@@H](O)C[C@@H](O)CC(=O)O[C@H]1C)C[C@H](O)[C@H]2C(=O)O | inactive |
| C1=C(c2cnc[nH]2)c2ccsc2CC1 | inactive |
| C/C=C(\C)C(=O)O[C@@H]1[C@@H](C)[C@]2(O)C3C=C(C)C(=O)[C@@]3(O)CC(CO)=C[C@H]2C2C(C)(C)[C@@]21OC(=O)C(C)CC (stereo not given in full) | inactive |
| CC(=O)O[C@H]1C[C@]2(O)[C@@H]3CC[C@@H]4C[C@@H](O)CC[C@]4(C)[C@H]3CC[C@]2(C)[C@H]1c1ccc(=O)oc1 | 316 nM (active) |
| CCc1nn(C)c(C(=O)NCc2ccc(Oc3ccc(C)cc3)cc2)c1Cl | inactive |
| CC1=CC2/C=C(\C)CCC(O)C(O)C(O)CC(=O)C23C(=O)NC(CC(C)C)C3C1C (stereo not given) | inactive |
| C[C@@H]1C[C@@H](O)[C@]2(O)O[C@@H]3C[C@@]4(C=O)C(CC[C@@H]5C4CC[C@]4(C)[C@@](O)(C6=CC(=O)OC6)CC[C@]54O)C[C@H]3OC2O1 (stereo not given in full) | 3980 nM (active) |
| CC1CCCC(=O)CCC/C=C/c2cc(O)cc(O)c2C(=O)O1 (stereo not given) | inactive |
| CCCN(CCC)[C@@H]1CCc2ccc3[nH]c(C#N)cc3c2C1 | inactive |
| CCOP(=O)(OCC)Oc1ccc2c(C)cc(=O)oc2c1 | inactive |
| CCC(C)C1NC(=O)C2CCCN2C(=O)C(CC(C)C)OC(=O)CCNC(=O)C(C)N(C)C(=O)C(C(C)C)N(C)C1=O (stereo not given) (cyclo([ξLac(3-iPr)]PI[NMeV][NMeA][βAla]); configuration not given here) | inactive |
| C=C(C)[C@@H]1[C@H]2OC(=O)[C@H]1[C@]1(O)C[C@H]3O[C@]34C(=O)O[C@H]2[C@]14C | inactive |
| CC1=CC2OC3[C@H](O)C[C@@](C)([C@]34CO4)[C@@]2(CO)[C@H](O)C1=O (stereo not given in full) | 25100 nM (active) |
| COC(=O)C12C(=O)C(C)(O)C(=O)C1(C)C(C)=CC1C3(C=O)CCC(OC(C)=O)C(C)(C)C3CCC12C (stereo not given) | inactive |
| C[C@@H]1CCC2[C@@H](C)C(=O)OC3O[C@@]4(C)CCC1[C@]32OO4 (stereo not given in full) | inactive |
| C[C@]12CC[C@H](O)C[C@@]1(O)CC[C@@H]1[C@@H]2CC[C@]2(C)[C@@H](c3ccc(=O)oc3)CC[C@]12O | inactive |
| COC(=O)C1=COC(C)C2CN3CCC4(C(=O)Nc5ccccc54)C3CC12 (stereo not given) | inactive |
| C=C(C)[C@@]12O[C@@H]1[C@@]1(C)C(=C[C@H]2O)CC[C@@H](O)[C@@H]1C | inactive |
| COC1CC(O[C@H]2CC[C@]3(C)C4CC[C@]5(C)[C@@H](C6=CC(=O)OC6)[C@@H](OC(C)=O)C[C@]5(O)C4CC[C@@H]3C2)OC(C)C1O (stereo not given in full) | 891 nM (active) |
| CC(=O)C1CCC2C3CCC4C[C@@H](O)CCC4(C)C3CCC12C (stereo not given in full) | inactive |

| Compound | Potency |
| --- | --- |
| CC(=O)O[C@H]1C(=O)[C@]2(C)C(O)C[C@H]3OC[C@@]3(OC(C)=O)[C@H]2[C@H](OC(=O)c2ccccc2)[C@]2(O)C[C@H](O)C(C)=C1C2(C)C (stereo not given in full) | inactive |
| CC1CCCC(O)CC(=O)Cc2cc(O)cc(O)c2C(=O)O1 (stereo not given) | inactive |
| COCC(C(=O)OC1CC2CCC(C1)N2C)c1ccccc1 (stereo not given) | inactive |
| C[C@H]1CCC[C@H](O)CCC/C=C/c2cc(O)cc(O)c2C(=O)O1 | inactive |
| CC(=O)O[C@@H]1[C@H]2CC[C@H]3[C@@](C)(O)[C@@H]4C[C@H](O)C(C)(C)[C@@]4(O)[C@H](O)C[C@@]13C[C@@]2(C)O | inactive |
| CN1C(=O)C(Cc2ccc3ccccc3c2)N=C(c2ccc(O)cc2)c2cc(Cl)ccc21 (stereo not given) | inactive |
| C=C1C(=O)O[C@@H]2[C@H]3C(=C)[C@@H](O)C[C@H]3C(=C)C[C@@H](O)[C@@H]12 | inactive |
| C=C1C2(C)CC3C(C)(O)C4=CC(=O)OC(C)(C)C4=CCC3(C)C13C(=O)OC(C)C3(O)C2=O (stereo not given) | inactive |
| C[C@]12CC[C@H](OC3OC(CO)C(O)C(O)C3OC3OC(CO)C(O)C(O)C3O)C[C@@H]1CC[C@@H]1C2CC[C@]2(C)[C@@H](C3=CC(=O)OC3)CC[C@]12O (stereo not given in full) | inactive |
| Cc1ccccc1C1=CCN(C)CC1 | inactive |
| COc1cc(O)c2c(c1)/C=C/C[C@@H](O)[C@@H](O)C(=O)CCC[C@H](C)OC2=O | inactive |
| CN1CCc2cc3c(cc2[C@H]1[C@@H]1OC(=O)c2c1ccc1c2OCO1)OCO3 | inactive |
| COC(=O)CC1CC2(C(=O)c3c(O)cccc3C2(O)C(=O)OC)C(C)O1 (stereo not given) | inactive |
| C=CCN1CC[C@]23c4c5ccc(O)c4O[C@H]2[C@@H](O)CC[C@@]3(O)[C@H]1C5 | inactive |
| N#Cc1ccc(N2CCN(C(=O)COc3ccc4[nH]cc(CCN)c4c3)CC2)cc1 | inactive |
| C=C[C@H]1CN2CCC1C[C@H]2[C@H](O)c1ccnc2ccccc12 (stereo not given in full) | inactive |
| Cc1ccc(Cn2nc(C(=O)N[C@@H]3C(C)(C)[C@@H]4CC[C@@]3(C)C4)cc2-c2ccc(Cl)c(C)c2)cc1 | inactive |
| CCOc1ccc(Oc2ccc(OCc3cc(F)ccc3F)cc2)c(N)c1 | inactive |
| CCOC(=O)Nc1ccc(NCc2c(C)cc(C)cc2C)cc1N | inactive |
| C[C@]12CC[C@H](O)C[C@H]1CC[C@@H]1[C@@H]2[C@H](O)C[C@]2(C)[C@@H](c3ccc(=O)oc3)CC[C@]12O | 112 nM (active) |
